From PubChem BioAssay come the findings set out here.

Test [1] is described as follows: inhibitors of TNFa-induced NFkB p65 translocation, primary screen, imaging, HUVEC, MLSMR starter and 10KST1 sets (AID 438;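 active = inhibition above 20% together with a positive visual image hit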;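 also: compound added about 3h40 before a 20 min TNFalpha stimulation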;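 as to inhibition: signal is the nuclear over cytoplasmic p65 intensity ratio per well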). The conditions noted are these: HUVEC TNFa-induced p65 nuclear translocation; cell count: measured here: nuclei count (cytotoxicity indicator), at 2.08 µM; inhibition: at 2 µM, stronger effect = higher value, 0% TNFa-plus-vehicle, 100% no-TNFa wells.
A short description of test [2]: reduction of polyQ htt aggregates in cells – imaging, exon1htt(103Q)mCFP cells, high-content imaging, primary screen (AID 483).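 Also: compound exposure lasted 3 days before fixation.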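 As to nuclei count: percent of the per-plate median nuclei count of sample wells.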 The conditions noted are these: exon1htt(103Q)mCFP cell line, aggregate imaging, at 2 µM; inhibition of aggregation: stronger effect = higher value; nuclei count: measured here: cell count, toxicity.
Test [3] in a line: endothelial E-selectin expression blockers – imaging, HUVEC, immunofluorescence, MLSMR starter and 10KST1 sets, primary screen (AID 487;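 active = visually confirmed hit in the image check and inhibition above 20%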;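 as to inhibition: signal is fraction of cell area covered by stained E-selectin grains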;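 as to nuclei count: 100% = median nuclei count of all wells on the same plate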). The conditions noted are these: HUVEC TNFalpha-induced E-selectin immunofluorescence imaging, at 2 µM; inhibition: stronger effect = higher value; nuclei count: measured here: cell number, toxicity.
In test [4] the target is Voltage-gated potassium channel subunit beta-2 (Rattus norvegicus) (UniProt P62483). The test is described as follows: inhibitors of rat Kvbeta2 reductase activity – biochemical, NADPH fluorescence, primary screen (AID 622;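 active = fluorescence slope higher than the sample average by over 3 SD, cut at about -0.22 in these data, passing the limit was not always enough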;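 also: slope of raw intensity against log time taken from 70 to 1610 s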). The conditions noted are these: recombinant KvBeta, 4-cyanobenzaldehyde reduction, at 10 µM, stronger effect = higher value.
Voltage-gated potassium channel subunit beta-2 (Rattus norvegicus), sequence (P62483 whole entry, looked up): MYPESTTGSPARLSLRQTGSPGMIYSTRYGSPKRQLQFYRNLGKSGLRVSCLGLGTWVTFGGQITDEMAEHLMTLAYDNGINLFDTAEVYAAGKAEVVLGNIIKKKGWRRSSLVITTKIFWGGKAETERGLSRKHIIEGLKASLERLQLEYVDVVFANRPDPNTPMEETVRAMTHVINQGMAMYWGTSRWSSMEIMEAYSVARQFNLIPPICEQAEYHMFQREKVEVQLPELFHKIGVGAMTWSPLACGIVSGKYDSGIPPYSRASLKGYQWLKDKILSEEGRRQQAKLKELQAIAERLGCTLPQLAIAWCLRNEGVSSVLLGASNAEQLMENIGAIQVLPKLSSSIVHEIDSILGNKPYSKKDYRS
Test [5] has the same target. Put plainly: enhancers of rat Kvbeta2 NADPH turnover – biochemical, NADPH fluorescence, primary screen (AID 623;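 active = NADPH fluorescence slope more negative than the mean of all samples by about 3 SD, 99.7% confidence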;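 also: fluorescence intensity change per second fitted from 20 to 320 s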). The conditions noted are these: Recombinant KvBeta, NADPH fluorescence decrease slope, 10 min; at 10 µM; stronger effect = lower value.
Test [6] has as its target Alpha-2C adrenergic receptor (Homo sapiens) (UniProt P18825). Put plainly: compounds altering alpha2C-coupled GIRK flux – cell-based, HEK293 alpha2C/GIRK1/2, thallium flux, primary screen (AID 624;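 active = fluorescence slope after compound addition differing from the mean of all screened samples at 99.7% confidence, in either direction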;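 also: slope of fluorescence ratio to pre-addition baseline per second over 15 to 24 s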). The conditions noted are these: thallium flux BTC fluorescence, at 10 µM, actives lie on both sides.
Test [7] can be described thus: blockers of RIG-like receptor reporter activation – cell-based, Sendai virus stimulus, luciferase, 10K MLSCN set, TLR/RLR signaling modifier project, primary screen (AID 602276;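 active = inhibition at or above 50% at 10 µM; inactive = inhibition below 50%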;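 also: firefly luciferase from ISG56 promoter only with Renilla not read in this screen; 0% = Sendai virus plus DMSO and 100% = medium plus DMSO without virus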). The conditions noted are these: HEK293 RL24 IRF3 luciferase reporter, at 10 µM, stronger effect = higher value. In general terms: Reporter assays use an easily measured gene product as a stand-in for the process of interest.

A short description of test [8]: TLR3 IRF3 reporter activation blockers – cell-based, poly I:C stimulus, luciferase, 10K MLSCN set, primary screen (AID 602277;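 active = inhibition of the reporter signal at or above 50%; inactive = inhibition below 50%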). The conditions noted are these: HEK293-TLR3 RL24 IRF3 luciferase reporter, at 10 µM, stronger effect = higher value.

Activity calls are given as the source filed them.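 The calls were made as follows, unless noted: active = visual image review flags a hit and inhibition of aggregation exceeds 20%; inconclusive = visual hit but inhibition at or below 20%; inactive = no hit on visual image review.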

Alpha-2C adrenergic receptor (Homo sapiens), sequence (P18825 whole entry, looked up): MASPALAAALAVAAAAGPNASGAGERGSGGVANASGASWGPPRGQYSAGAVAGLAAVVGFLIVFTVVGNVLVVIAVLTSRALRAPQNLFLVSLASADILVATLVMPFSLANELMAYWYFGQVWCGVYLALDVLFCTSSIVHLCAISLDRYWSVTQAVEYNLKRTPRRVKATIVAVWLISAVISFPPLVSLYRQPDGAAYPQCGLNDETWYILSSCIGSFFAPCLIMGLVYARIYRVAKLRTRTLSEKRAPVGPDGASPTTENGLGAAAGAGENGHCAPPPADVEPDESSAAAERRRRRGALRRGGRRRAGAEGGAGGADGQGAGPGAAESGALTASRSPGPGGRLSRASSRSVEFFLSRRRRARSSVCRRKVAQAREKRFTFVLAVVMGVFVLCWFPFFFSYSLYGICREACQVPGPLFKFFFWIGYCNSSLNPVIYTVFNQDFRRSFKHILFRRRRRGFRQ

Turning to `c1coc(-c2nnc(NC3=NCCC3)o2)c1`, the cell count in test [1] worked out at 527. Moreover, the inhibition in test [1] is -5.3% (inactive); in test [3], -80.8% (inactive); in test [7] it was -15.4% (inactive); in test [8] it was -42.4% (inactive). Besides, the inhibition of aggregation in test [2] is 6.6% (inactive). In addition, the nuclei count in test [2] worked out at 98.8%; in test [3], 162%. Besides, the fluorescence slope in test [4] was -0.526 (inactive). Besides, in test [5], the NADPH fluorescence slope was 2.5e-05 (inactive). Further, in test [6], the slope was 0.0054 (inactive).

With `Cc1cc(C)cc(NC(=O)C2CCCN(S(=O)(=O)c3cnc[nH]3)C2)c1` (centres undefined), the cell count in test [1] was found to be 595. In addition, the inhibition in test [1] was 17.2% (inactive); in test [3], -30% (inactive); in test [7], 14.1% (inactive); in test [8], 33.8% (inactive). The inhibition of aggregation in test [2] is -39.1% (inactive). The nuclei count in test [2] worked out at 97.1%; in test [3] it was 124%. Further, the fluorescence slope in test [4] is -0.523 (inactive). The NADPH fluorescence slope in test [5] was 1.2e-05 (inactive). In test [6], the slope was 0.00642 (inactive).

Regarding `CCOC(=O)CN1CC23C=CC(O2)C(C(=O)Nc2ccc(OCC)cc2)C3C1=O` (centres undefined), in test [1], the cell count amounted to 615. Also, the inhibition in test [1] is 0.7% (inactive); in test [3], -5.7% (inactive); in test [7] it was 7.04% (inactive); in test [8], 15.5% (inactive). The inhibition of aggregation in test [2] is -10.5% (inactive). In addition, the results for the nuclei count in test [2] and in test [3] were 112% and 106%, respectively. In addition, the fluorescence slope in test [4] is -0.517 (inactive). Also, the NADPH fluorescence slope in test [5] was -1.3e-05 (inactive). For the same compound, the slope in test [6] was 0.00673 (inactive).

For the compound `O=C1OCc2cc(NC(=O)C3CCCO3)ccc21` (centres undefined), in test [1], the cell count was 790. Also, the inhibition was -8.1% (inactive) in test [1], -31.8% (inactive) in test [3], 3.9% (inactive) in test [7] and 13.5% (inactive) in test [8]. Besides, in test [2], the inhibition of aggregation was 13.1% (inactive). In addition, the nuclei count in test [2] and in test [3] was 111% in each case. Also, the fluorescence slope in test [4] was -0.379 (inactive). The NADPH fluorescence slope in test [5] was 5.7e-07 (inactive). Also, the slope in test [6] was 0.00421 (inactive).

Consider `CC(=O)Nc1ccc(S(=O)(=O)Nc2nc3ccccc3nc2N2CCCC2)cc1`, for which the cell count in test [1] was found to be 369. For the same compound, the inhibition is 3.2% (inactive) in test [1], -42.3% (inactive) in test [3], 20.8% (inactive) in test [7] and 21.3% (inactive) in test [8]. The inhibition of aggregation in test [2] was 10.6% (inactive). For the same compound, the results for the nuclei count in test [2] and in test [3] were 106% and 128%, respectively. For the same compound, the fluorescence slope in test [4] was -0.593 (inactive). Further, in test [5], the NADPH fluorescence slope was 2.1e-06 (inactive). Further, the slope in test [6] is 0.00326 (inactive).

`CCCCCOc1ccc(C2NC(=O)NC2=O)cc1` (centres undefined): the cell count in test [1] worked out at 804. Also, the inhibition in test [1] was -5.5% (inactive); in test [3], -50.9% (inactive); in test [7], -12.1% (inactive); in test [8], -2.6% (inactive). The inhibition of aggregation in test [2] was -5.5% (inactive). Further, the nuclei count came to 107% in test [2] and 121% in test [3]. Further, the fluorescence slope in test [4] was -0.561 (inactive). Also, the NADPH fluorescence slope in test [5] is -4.1e-05 (inactive). Besides, in test [6], the slope was 0.00708 (inactive).

As to `COC(=O)c1sc2ccccc2c1NC(=O)c1cccs1`, the cell count in test [1] is 729. Besides, the inhibition in test [1] is 16.4% (inactive); in test [3], 1.4% (inactive); in test [7], -16.8% (inactive); in test [8], -27.9% (inactive). For the same compound, the inhibition of aggregation in test [2] is 21.4% (inactive). Besides, the nuclei count stood at 101% in test [2] and 99.1% in test [3]. Besides, the fluorescence slope in test [4] was -0.551 (inactive). Also, the NADPH fluorescence slope in test [5] was -2.2e-05 (inactive). The slope in test [6] is 0.00536 (inactive).

As to `CCOc1ccc(NC(=O)CN2C(=O)C3CCCN3C2=O)cc1` (centres undefined), in test [1], the cell count amounted to 551. Besides, the inhibition in test [1] was -13.7% (inactive); in test [3], -48.6% (inactive); in test [7], 3.2% (inactive); in test [8] it was 8.26% (inactive). The inhibition of aggregation in test [2] is -2.3% (inactive). In addition, the nuclei count in test [2] came to 102%; in test [3], 110%. Also, the fluorescence slope in test [4] is -0.572 (inactive). Besides, in test [5], the NADPH fluorescence slope was 1.4e-05 (inactive). Moreover, the slope in test [6] is 0.00647 (inactive).

On to `CC(C)(C)n1ncc2c(=O)n(CC(=O)NCc3ccc(F)cc3)cnc21`, for which, in test [1], the cell count is 403. For the same compound, the inhibition in test [1] was 9.3% (inactive); in test [3] it was 18.8% (inactive); in test [7], -15.8% (inactive); in test [8] it was -46.6% (inactive). The inhibition of aggregation in test [2] is 14.9% (inactive). Also, the nuclei count is 95.8% in test [2] and 91.1% in test [3]. In test [4], the fluorescence slope is -0.367 (inactive). In test [5], the NADPH fluorescence slope was -5.3e-05 (inactive). In addition, the slope in test [6] was 0.00547 (inactive).

With `COc1cc(C)c(N)cc1C(C)C`, the cell count in test [1] came to 422. Besides, the inhibition in test [1] was -5.6% (inactive); in test [3], -41.7% (inactive); in test [7], 12.9% (inactive); in test [8] it was 18.3% (inactive). Besides, the inhibition of aggregation in test [2] was 5.2% (inactive). Further, the values for the nuclei count in test [2] and in test [3] were 81.4% and 110%, respectively. For the same compound, the fluorescence slope in test [4] is -0.589 (inactive). For the same compound, in test [5], the NADPH fluorescence slope is -1.8e-05 (inactive). Besides, the slope in test [6] is 0.00295 (inactive).

Turning to `COCC(=O)N(c1ccc(C(C)C)cc1)C1C=CS(=O)(=O)C1` (centres undefined), the cell count in test [1] stood at 691. For the same compound, the inhibition was -23.8% (inactive) in test [1], -55.5% (inactive) in test [3], 7.64% (inactive) in test [7] and 28.1% (inactive) in test [8]. Besides, the inhibition of aggregation in test [2] was 20.8% (inactive). The nuclei count worked out at 129% in test [2] and 103% in test [3]. Moreover, in test [4], the fluorescence slope was -0.314 (inactive). Besides, the NADPH fluorescence slope in test [5] is -7.6e-06 (inactive). Moreover, the slope in test [6] was 0.00672 (inactive).

In the case of `O=C1CC(C2CCCO2)C(=O)N1Cc1ccccc1` (centres undefined), the cell count in test [1] stood at 418. The inhibition in test [1] is -5.4% (inactive); in test [3] it was -1.7% (inactive); in test [7], -6.03% (inactive); in test [8] it was 10.9% (inactive). The inhibition of aggregation in test [2] was 19% (inactive). Also, the figures for the nuclei count in test [2] and in test [3] were 101% and 125%, respectively. In addition, the fluorescence slope in test [4] is -0.489 (inactive). The NADPH fluorescence slope in test [5] was -3.7e-05 (inactive). Also, in test [6], the slope is 0.00667 (inactive).

Regarding `CCOC(=O)c1sc(NC(=O)c2noc3c2CCCC3)c(C(=O)OCC)c1C`, the cell count in test [1] worked out at 688. Besides, the inhibition was -2.9% (inactive) in test [1], -47.9% (inactive) in test [3], 2.17% (inactive) in test [7] and 6.46% (inactive) in test [8]. Moreover, the inhibition of aggregation in test [2] is -14.8% (inactive). Further, the figures for the nuclei count in test [2] and in test [3] were 120% and 87.6%, respectively. The fluorescence slope in test [4] was -0.549 (inactive). Besides, the NADPH fluorescence slope in test [5] was 1e-05 (inactive). Besides, the slope in test [6] is 0.0086 (inactive).

Regarding `O=C1c2ccccc2S(=O)(=O)N1CC(O)Cn1c2ccccc2c2ccccc21` (centres undefined), the cell count in test [1] was 397. Also, the inhibition is 1% (inactive) in test [1], -121% (inactive) in test [3], 5.13% (inactive) in test [7] and 30.2% (inactive) in test [8]. The inhibition of aggregation in test [2] was 8.8% (inactive). In addition, the nuclei count was determined as 105% in test [2] and 118% in test [3]. Further, in test [4], the fluorescence slope was -0.421 (inactive). Besides, the NADPH fluorescence slope in test [5] was -4.3e-05 (inactive). Moreover, the slope in test [6] was 0.00434 (inactive).

As usually defined, the inhibition is the relative decrease from the control value, in per cent.
